In PubChem BioAssay (NCI) one finds growth data, which are given here for seven molecules.

About 83,000 compounds went through this panel and 20% of them were active in at least one assay; those are over-represented in the sample as a whole.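 Note: values are percent growth. 100 is the growth of untreated cells, values between 100 and 0 indicate rising inhibition; between -100 and 0 indicates cell death.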 A number with no mark means an inactive call. Activity calls are given as the source filed them. Rule for the calls: active = growth percent below 10; inactive = the rest.

Some test systems named below: HCT-15 colon; HT29 colon; SNB-75 CNS; SNB-19 CNS; U251 CNS; PC-3 prostate; SK-MEL-5 melanoma; UACC-62 melanoma; LOX IMVI melanoma; SK-MEL-28 melanoma; SK-MEL-2 melanoma; EKVX NSCLC; SN12C renal; UO-31 renal; TK-10 renal; ACHN renal; CAKI-1 renal; A498 renal; CCRF-CEM leukemia.
Assay in all cases: NCI-60 one-dose screen, 48 h (100 = growth as untreated, 0 = no growth, -100 = all killed)
Common to all, as to conditions: 10 µM

Take `CN1CCN(c2ccc(Nc3nc(NCCCNC(=O)c4ccc(Cl)cc4)c4sccc4n3)cc2)CC1`: the growth in the assay with HCT-15 colon is 26.8%; in the assay with HT29 colon, 35.4%; with SNB-75 CNS, 99.5%; with SNB-19 CNS, 104%; in the assay on U251 CNS, 44.6%; in the assay with PC-3 prostate, 61.6%. For the same molecule, the growth in the assay on SK-MEL-5 melanoma is 72.4%; in the assay with UACC-62 melanoma it was 86%; with LOX IMVI melanoma it was 59.7%; in the assay on SK-MEL-28 melanoma, 89.1%; in the assay with SK-MEL-2 melanoma, 113%; in the assay on EKVX NSCLC it was 88.3%. Besides, the growth in the assay on SN12C renal was 74.5%; in the assay on UO-31 renal, 67.3%; in the assay with TK-10 renal, 115%; in the assay with ACHN renal, 73.1%; in the assay with CAKI-1 renal, 79.9%; in the assay on A498 renal, 136%. Moreover, in the assay on CCRF-CEM leukemia, the growth is 34.8%.
As to `O=C(Nc1ccc(OCc2ccccc2)cc1)Nc1ccc(Cl)c(C(F)(F)F)c1`, the growth in the assay on HCT-15 colon is 9.69% (active); with HT29 colon it was 6.91% (active); in the assay with SNB-75 CNS, -20.2% (active); in the assay with SNB-19 CNS, 8.37% (active); in the assay on U251 CNS, -10.2% (active); in the assay on PC-3 prostate, -0.967% (active). The growth with SK-MEL-5 melanoma was -96.6% (active); in the assay with UACC-62 melanoma, 14.1%; in the assay with LOX IMVI melanoma it was -25.1% (active); with SK-MEL-28 melanoma it was 14.3%; in the assay with SK-MEL-2 melanoma it was -40.2% (active); with EKVX NSCLC it was 5.04% (active). In addition, the growth with SN12C renal is 2.86% (active); with UO-31 renal it was -1.46% (active); with TK-10 renal, 21%; in the assay with ACHN renal, 0.776% (active); in the assay on CAKI-1 renal, 3.68% (active); with A498 renal, -15.1% (active). Also, the growth in the assay with CCRF-CEM leukemia was -23.4% (active).
Regarding `COc1ccc(-c2nc(S(=O)(=O)c3ccccc3)c(S(C)(=O)=O)o2)cc1`, the growth was -73% (active) in the assay on HCT-15 colon; -55.2% (active) in the assay on HT29 colon; 77.1% in the assay on SNB-75 CNS; 84.4% in the assay with SNB-19 CNS; 12% in the assay with U251 CNS; 78.2% in the assay with PC-3 prostate. Moreover, the growth was 66.5% in the assay on SK-MEL-5 melanoma; 33.5% with UACC-62 melanoma; -85.3% (active) in the assay with LOX IMVI melanoma; -82.9% (active) in the assay on SK-MEL-28 melanoma; 69.7% with SK-MEL-2 melanoma; 94.1% with EKVX NSCLC. Further, the growth with SN12C renal was -63.7% (active); with UO-31 renal, -100% (active); with TK-10 renal, -99.3% (active); in the assay with ACHN renal, -100% (active); in the assay on CAKI-1 renal, -94.2% (active); in the assay with A498 renal, 113%. In addition, in the assay on CCRF-CEM leukemia, the growth is -46.7% (active).
Take `O=C(Nc1ccncc1)c1ccc(-n2c(=O)[nH]c3ccccc3c2=O)cc1`: the growth in the assay with HCT-15 colon is 97.9%; with HT29 colon, 105%; with SNB-75 CNS, 107%; with SNB-19 CNS it was 91.1%; with U251 CNS, 99.7%; with PC-3 prostate it was 92.4%. The growth in the assay with SK-MEL-5 melanoma was 90.8%; in the assay on UACC-62 melanoma, 76.9%; in the assay with LOX IMVI melanoma it was 83.9%; in the assay with SK-MEL-28 melanoma it was 104%; with SK-MEL-2 melanoma, 91.9%; in the assay with EKVX NSCLC, 94.2%. Besides, the growth in the assay on SN12C renal was 90.5%; in the assay with UO-31 renal, 87.3%; in the assay with TK-10 renal it was 103%; with ACHN renal, 96.2%; in the assay with CAKI-1 renal, 87.3%; with A498 renal, 114%. For the same molecule, the growth with CCRF-CEM leukemia was -31.5% (active).
`CCCCCc1ccc(S(=O)(=O)N(C(C)=O)c2cc(-c3csc(N(C)C(C)=O)n3)ccc2N2CCN(C)CC2)cc1`: the growth with HCT-15 colon is -89.7% (active); in the assay on HT29 colon, -52.5% (active); in the assay on SNB-75 CNS, 73%; in the assay on SNB-19 CNS it was 32.2%; in the assay on U251 CNS, -36.2% (active); in the assay on PC-3 prostate, 26.5%. Moreover, the growth is -16% (active) in the assay on SK-MEL-5 melanoma; -88.2% (active) in the assay on UACC-62 melanoma; -99.8% (active) with LOX IMVI melanoma; -94.3% (active) in the assay on SK-MEL-28 melanoma; 35.1% in the assay on SK-MEL-2 melanoma; 62.7% with EKVX NSCLC. Moreover, the growth is 21.2% in the assay on SN12C renal; 41.8% with UO-31 renal; 76.7% with TK-10 renal; 30.1% with ACHN renal; 31.8% in the assay with CAKI-1 renal; 123% in the assay on A498 renal. Besides, the growth in the assay on CCRF-CEM leukemia was -7.22% (active).
As to `CN1CCN(c2ccc(Nc3nc(NCCCNC(=O)c4ccccc4)c4sccc4n3)cc2)CC1`, the growth in the assay on HCT-15 colon is 12.3%; with HT29 colon, 14.6%; in the assay with SNB-75 CNS, 110%; in the assay with SNB-19 CNS it was 95.5%; with U251 CNS it was 22.8%; in the assay on PC-3 prostate, 56.8%. In addition, the growth in the assay with SK-MEL-5 melanoma was 64.9%; with UACC-62 melanoma, 84.6%; in the assay with LOX IMVI melanoma, 16%; in the assay on SK-MEL-28 melanoma, 73.3%; in the assay on SK-MEL-2 melanoma, 114%; in the assay on EKVX NSCLC it was 89.9%. The growth in the assay on SN12C renal was 84.4%; in the assay on UO-31 renal, 74.9%; in the assay on TK-10 renal it was 117%; in the assay on ACHN renal, 60.1%; with CAKI-1 renal, 72.5%; in the assay with A498 renal it was 141%. Also, in the assay with CCRF-CEM leukemia, the growth is 25.2%.
Regarding `O=C(CS(=O)(=O)c1oc(-c2ccc(Cl)cc2)nc1S(=O)(=O)c1ccccc1)N1CCCC1`, the growth was -89.3% (active) in the assay on HCT-15 colon; -40.6% (active) in the assay on HT29 colon; 55.7% in the assay on SNB-75 CNS; 80.9% with SNB-19 CNS; 37.5% in the assay on U251 CNS; 78.8% in the assay with PC-3 prostate. In addition, the growth in the assay on SK-MEL-5 melanoma is 84.2%; with UACC-62 melanoma it was 47.5%; in the assay on LOX IMVI melanoma, -100% (active); in the assay on SK-MEL-28 melanoma, -100% (active); with SK-MEL-2 melanoma, 82.8%; in the assay with EKVX NSCLC it was 74.9%. Further, the growth in the assay with SN12C renal is -26.2% (active); with UO-31 renal, -100% (active); in the assay with TK-10 renal it was -94.5% (active); in the assay on ACHN renal it was -100% (active); in the assay on CAKI-1 renal, -98.7% (active); in the assay with A498 renal it was 110%. In the assay on CCRF-CEM leukemia, the growth was -45% (active).
